Source: PubChem BioAssay
Unmarked numbers belong to inactive results. Where a call stands in place of a potency, no number is given. For some assays here: Potency and affinity values are given separately. Active and inactive are the calls of the source. Unless noted, the rule behind the calls is not given here.

Key:
[1] = antimalarial activity against Dd2 strain (AID 2302;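 active = growth inhibition above 50% at the single 2 µM test dose, taken to imply half-maximal potency below 2 µM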); settings: P. falciparum Dd2 in RBCs, LDH growth readout, 72 h; at 2 µM; active compounds read high
[2] = human hepatoma cell viability loss – ATP luminescence, cytotoxicity control for P. falciparum antimalarial project, primary screen (AID 2303;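 active = inhibition above 50%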); settings: HepG2 viability, 24-48 h, at 10 µM, active compounds read high
[3] = target: L-lactate dehydrogenase (Plasmodium falciparum (isolate CDC / Honduras)) (UniProt Q27743); experiment: PfLDH activity inhibition – cell lysate, 3D7 strain, counter-screen for P. falciparum growth inhibition project (AID 2304); settings: P. falciparum 3D7 crude extract, LDH APAD/NBT absorbance; at 2 µM; active compounds read high
Sequence of L-lactate dehydrogenase (Plasmodium falciparum (isolate CDC / Honduras)) (Q27743 whole entry, looked up): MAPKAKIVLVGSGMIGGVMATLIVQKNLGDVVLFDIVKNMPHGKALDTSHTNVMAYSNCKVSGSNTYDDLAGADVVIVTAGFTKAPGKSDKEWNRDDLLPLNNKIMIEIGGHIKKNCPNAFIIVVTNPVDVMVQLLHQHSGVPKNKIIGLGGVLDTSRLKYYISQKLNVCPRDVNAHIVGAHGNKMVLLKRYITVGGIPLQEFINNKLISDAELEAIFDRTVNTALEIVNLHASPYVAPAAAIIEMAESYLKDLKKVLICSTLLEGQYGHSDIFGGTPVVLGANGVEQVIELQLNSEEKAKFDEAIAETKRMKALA

[4] = inhibition of 3D7 malaria parasite growth – strain 3D7 (AID 2306); settings: P. falciparum 3D7 erythrocytic growth, LDH absorbance, 72 h; at 2 µM; active compounds read high
[5] = target: Calcium-dependent protein kinase 1 (Plasmodium falciparum (isolate 3D7)) (UniProt P62344); experiment: PfCDPK1 kinase inhibitors, biochemical, TCAMS library (AID 1159585; cut-off not given, nearly all actives have IC50 up to about 0.98 µM;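 note: inhibitors leave more ATP so luminescence rises with inhibition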); settings: recombinant PfCDPK1, Kinase-Glo ATP depletion luminescence
Sequence of Calcium-dependent protein kinase 1 (Plasmodium falciparum (isolate 3D7)) (P62344 whole entry, looked up): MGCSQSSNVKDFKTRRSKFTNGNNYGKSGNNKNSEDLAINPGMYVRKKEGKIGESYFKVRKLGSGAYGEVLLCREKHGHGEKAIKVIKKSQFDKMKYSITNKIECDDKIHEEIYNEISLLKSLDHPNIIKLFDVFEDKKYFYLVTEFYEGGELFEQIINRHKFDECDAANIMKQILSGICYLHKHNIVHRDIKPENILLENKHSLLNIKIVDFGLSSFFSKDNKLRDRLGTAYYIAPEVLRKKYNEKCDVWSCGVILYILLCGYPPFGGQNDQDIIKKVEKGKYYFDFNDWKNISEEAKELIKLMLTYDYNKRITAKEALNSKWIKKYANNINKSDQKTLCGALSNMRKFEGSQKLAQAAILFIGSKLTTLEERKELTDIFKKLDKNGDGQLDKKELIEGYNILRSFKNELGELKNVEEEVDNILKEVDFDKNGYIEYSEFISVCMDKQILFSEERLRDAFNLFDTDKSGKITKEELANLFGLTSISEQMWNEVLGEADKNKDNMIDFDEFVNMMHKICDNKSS

[6] = target: Plasmodium falciparum protein kinase 6 (PK6, PF3D7_1337100) (UniProt Q8IDW1); experiment: PfPK6 kinase inhibitors, biochemical, TCAMS library (AID 1159586); settings: recombinant PfPK6, Kinase-Glo ATP depletion luminescence
Sequence of Plasmodium falciparum protein kinase 6 (PK6, PF3D7_1337100) (Q8IDW1 1-305): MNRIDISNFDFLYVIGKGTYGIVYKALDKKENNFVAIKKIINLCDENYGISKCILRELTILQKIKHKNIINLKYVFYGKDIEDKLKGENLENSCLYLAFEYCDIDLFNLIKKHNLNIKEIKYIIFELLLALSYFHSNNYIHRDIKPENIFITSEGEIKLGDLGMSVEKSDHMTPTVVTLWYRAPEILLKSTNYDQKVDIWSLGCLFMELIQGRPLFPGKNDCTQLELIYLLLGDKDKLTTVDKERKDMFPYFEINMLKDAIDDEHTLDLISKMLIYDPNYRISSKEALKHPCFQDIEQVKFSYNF

[7] = target: Protein kinase 7 (PK7), Plasmodium falciparum 3D7 (PF3D7_0213400) (UniProt Q7YTF7); experiment: inhibition of Plasmodium PK7 catalytic activity – biochemical, TCAMS antimalarial set, Kinase-Glo luminescence (AID 1159587); settings: recombinant PfPK7, Kinase-Glo ATP depletion luminescence
Sequence of Protein kinase 7 (PK7), Plasmodium falciparum 3D7 (PF3D7_0213400) (Q7YTF7 1-343): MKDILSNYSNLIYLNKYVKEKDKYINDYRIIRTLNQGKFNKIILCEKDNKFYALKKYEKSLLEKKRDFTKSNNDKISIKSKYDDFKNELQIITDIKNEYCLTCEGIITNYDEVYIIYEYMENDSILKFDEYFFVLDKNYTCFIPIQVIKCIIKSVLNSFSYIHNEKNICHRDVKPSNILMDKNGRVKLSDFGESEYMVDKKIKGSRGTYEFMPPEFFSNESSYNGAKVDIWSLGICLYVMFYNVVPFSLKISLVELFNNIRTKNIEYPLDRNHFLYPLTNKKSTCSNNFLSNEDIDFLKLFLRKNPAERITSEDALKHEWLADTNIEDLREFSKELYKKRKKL

[8] = target: Calcium-dependent protein kinase 4 (Plasmodium falciparum (isolate 3D7)) (UniProt Q8IBS5); experiment: PfCDPK4 kinase inhibitors, biochemical, TCAMS library (AID 1159588; cut-off not given, nearly all actives have IC50 up to about 0.91 µM); settings: recombinant PfCDPK4, Kinase-Glo ATP depletion luminescence
Sequence of Calcium-dependent protein kinase 4 (Plasmodium falciparum (isolate 3D7)) (Q8IBS5 whole entry, looked up): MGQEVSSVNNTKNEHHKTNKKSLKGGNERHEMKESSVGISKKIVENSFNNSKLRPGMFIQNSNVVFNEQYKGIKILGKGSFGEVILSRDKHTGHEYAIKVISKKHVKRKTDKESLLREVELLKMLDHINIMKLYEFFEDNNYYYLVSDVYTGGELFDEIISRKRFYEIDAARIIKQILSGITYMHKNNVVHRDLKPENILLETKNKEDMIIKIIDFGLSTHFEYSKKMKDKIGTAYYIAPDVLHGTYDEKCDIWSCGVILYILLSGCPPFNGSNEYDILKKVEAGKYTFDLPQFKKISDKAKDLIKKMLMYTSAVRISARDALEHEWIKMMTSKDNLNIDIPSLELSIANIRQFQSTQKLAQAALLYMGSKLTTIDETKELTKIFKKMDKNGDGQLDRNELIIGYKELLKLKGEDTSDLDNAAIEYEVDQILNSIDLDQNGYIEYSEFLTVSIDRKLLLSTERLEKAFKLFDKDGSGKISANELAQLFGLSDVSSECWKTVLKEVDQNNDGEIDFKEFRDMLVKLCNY

SMILES | growth inhibition [1] | inhibition [2] | inhibition [3] [%] | growth inhibition [4] | outcome [5] | outcome [6] | outcome [7] | outcome [8]
Cc1ccccc1C1CCN(C2CCC(NC(=O)/C=C/c3ccccc3C(F)(F)F)CC2)CC1 (stereo not given) | 6% | 63% (active) | -1 | 83% (active) | inactive | inactive | inactive | inactive
O=C(NCc1ccc2c(c1)OCO2)c1nn(CCN2CCC(N3CCCC3)CC2)cc1-c1ccc(Cl)c(Cl)c1 | 17% | 21% | -2 | 94% (active) | inactive | inactive | inactive | inactive
COc1ccc(-c2nc3cccnc3n2CC(=O)Nc2cc(Cl)c(Cl)cc2Cl)c(OC)c1 | 17% | 99% (active) | 1 | 100% (active) | inactive | inactive | inactive | inactive
O=C(Nc1nc2ccc(Cl)cc2s1)c1csnn1 | 99% (active) | 15% | 3 | 96% (active) | inactive | inactive | inactive | inactive
CCC(C)Oc1ccc2nc(N)nc(N)c2c1Cl (stereo not given) | -1% | 57% (active) | -2 | 96% (active) | inactive | inactive | inactive | inactive
CCS(=O)(=O)c1ccc(-c2cnc3[nH]cc(-c4ccc(N)cc4)c3c2)cc1 | 99% (active) | 24% | -5 | 92% (active) | inactive | inactive | inactive | inactive
COc1ccccc1CNc1ccnc(N2CC(Oc3ccc(F)cc3)C2)n1 | 95% (active) | 2% | -4 | 97% (active) | inactive | inactive | inactive | inactive
CCC[C@@H]([C@@H](CC1CCCCC1)C(=O)NC(C(=O)Nc1nccs1)C(CC)c1ccccc1)N(O)C=O (stereo not given in full) | 19% | 50% (active) | -4 | 89% (active) | inactive | inactive | inactive | inactive
CC(Cc1ccc(OCCN2CCN(c3ccc(Cl)cc3)CC2)cc1)NCC(O)c1cccc(C(F)(F)F)c1 (stereo not given) | 96% (active) | 97% (active) | 1 | 99% (active) | inactive | inactive | inactive | inactive
CCOc1cc(C(=O)NC2CCN(Cc3ccccc3)CC2)ccc1-c1nc2cc(Cl)c(F)cc2[nH]1 | 51% (active) | 13% | 4 | 101% (active) | inactive | inactive | inactive | inactive
Cc1cc(-c2nc3ccc(C(=N)N)cc3[nH]2)c(C)cc1-c1nc2ccc(C(=N)N)cc2[nH]1 | 97% (active) | 0% | -1 | 96% (active) | inactive | inactive | inactive | inactive
N#Cc1ccc2c(c1)CCN(CCC1CCC(NC(=O)c3ccc(-c4ccccc4)s3)CC1)CC2 (stereo not given) | 36% | 6% | 0 | 99% (active) | inactive | inactive | inactive | inactive
Cc1nc2nc(N)nc(N)c2c(C)c1Cc1ccc(C(N)=O)cc1 | -3% | 55% (active) | 3 | 97% (active) | inactive | inactive | inactive | inactive
CCN(CC)CCNc1nc(C=Cc2ccc(Cl)cc2)nc2cc3ccccc3cc12 | 99% (active) | 83% (active) | -3 | 100% (active) | inactive | inactive | inactive | inactive
O=C(Nc1cccc(F)c1)N1CCC(NS(=O)(=O)c2ccc(Br)cc2)CC1 | 23% | 4% | -1 | 93% (active) | inactive | inactive | inactive | inactive
COc1cc(F)c2ncc(Cl)c(CCN3CCC(NCc4ccc5c(c4)OCCO5)CC3)c2c1 | 92% (active) | 35% | -7 | 97% (active) | inactive | inactive | inactive | inactive
COc1cccc(-c2ccc(C(=O)NC3CCN(Cc4ccc(N(C)C)cc4)CC3)s2)c1 | 20% | 8% | -1 | 81% (active) | inactive | inactive | inactive | inactive
CN(C)CCCOc1ccccc1CN1CC[C@H](NC(=O)c2ccc(Cl)c(Cl)c2)C1 | 54% (active) | 42% | -3 | 94% (active) | inactive | inactive | inactive | inactive
CC(C)CCNC(=O)c1cnc2c(O)cccc2c1Nc1cccc(NC(=O)c2ccc(F)cc2)c1 | 43% | 51% (active) | -1 | 93% (active) | inactive | inactive | inactive | inactive
Cc1ccc2[nH]c(C)c(Br)c(=O)c2c1 | 84% (active) | -4% | -5 | 95% (active) | inactive | inactive | inactive | inactive

SMILES | growth inhibition [1] | inhibition [2] | inhibition [3] [%] | growth inhibition [4] | outcome [5] | outcome [6] | outcome [7] | outcome [8]
COc1ccccc1CNC(=O)c1ccc(N2CCN(c3ccncc3)CC2)cn1 | 17% | 16% | 2 | 96% (active) | inactive | inactive | inactive | inactive
Cc1ccc(C(C)C)cc1CON1C(N)=NC(N)=NC1(C)C | 92% (active) | 66% (active) | -3 | 94% (active) | inactive | inactive | inactive | inactive
O=C(Nc1ccncc1)Nc1ccc2c(c1)CCN(C1CCC1)CC2 | 4% | -1% | 4 | 87% (active) | inactive | inactive | inactive | inactive
CCOCCCn1c(=N)c(C(=O)NC(C)c2ccccc2)cc2c(=O)n3cccc(C)c3nc21 (stereo not given) | 31% | 24% | -4 | 95% (active) | inactive | inactive | inactive | inactive
CC(C)CCn1c(Sc2ccc(C#N)c([N+](=O)[O-])c2)nnc1-c1ccc(N(C)C)cc1 | 96% (active) | 11% | 3 | 97% (active) | inactive | inactive | inactive | inactive
Cc1ccc(C(=O)Nc2ccc(C)c(OC3CCN(CCC(C)C)C3)c2)cc1 (stereo not given) | 53% (active) | 6% | -13 | 99% (active) | inactive | inactive | inactive | inactive
CCCCCc1cnc2nc(N)nc(N)c2c1 | 6% | 72% (active) | -1 | 82% (active) | inactive | inactive | inactive | inactive
CCCC(CNCc1cccc(OC(F)(F)F)c1)CNc1cc(=O)c2ccccc2[nH]1 (stereo not given) | 95% (active) | -4% | -2 | 101% (active) | inactive | inactive | inactive | inactive
COc1ccc2nc3cc(Cl)ccc3c(NCCO)c2c1 | 93% (active) | 12% | 9 | 101% (active) | inactive | inactive | inactive | inactive
O=C(Nc1nc2cc(S(=O)(=O)NCCc3ccc(F)cc3)ccc2n1CCCn1ccnc1)c1ccc(Cl)cc1 | 55% (active) | 18% | 3 | 100% (active) | inactive | inactive | inactive | inactive
CCc1ccc(N2C(N)=NC(N)=NC2(C)C)cc1 | -1% | 51% (active) | -2 | 94% (active) | inactive | inactive | inactive | inactive
COc1cccc(-c2ccc(NC(=O)C3CCCN(Cc4cccc(OC)c4O)C3)cc2)c1 (stereo not given) | 78% (active) | 13% | 1 | 98% (active) | inactive | inactive | inactive | inactive
CCCC(C)Nc1nc(C)cc(N[C@@H](Cc2ccccc2)C(=O)NCc2cccc(F)c2)n1 (stereo not given in full) | 75% (active) | 9% | -2 | 100% (active) | inactive | inactive | inactive | inactive
CN(C)CCOc1ccc(N2CCN(CCCCNC(=O)c3ccc(/C=C/c4cc(Cl)cc(Cl)c4)cc3)CC2)cc1 | 84% (active) | 97% (active) | 1 | 98% (active) | inactive | inactive | inactive | inactive
COc1ccc(CN(C)CCOc2ccc(NC(=O)c3cccc4c(=O)c5cc(SC)ccc5[nH]c34)cc2)cc1OC | 98% (active) | 67% (active) | 1 | 96% (active) | inactive | inactive | inactive | inactive
O=C(Nc1cc(C(F)(F)F)ccc1Cl)c1ccc(Cn2cc(Br)cn2)cc1 | 67% (active) | 24% | -5 | 91% (active) | inactive | inactive | inactive | inactive
COc1ccc(CCNc2nc(SCc3ccccc3Cl)nc3ccccc23)cc1OC | 2% | 27% | 0 | 94% (active) | inactive | inactive | inactive | inactive
O=C1COc2cc(Cl)c(CNC3CCN(CCc4ccnc5c(F)cc(F)cc45)CC3)nc2N1 | 49% | 96% (active) | -2 | 98% (active) | inactive | inactive | inactive | inactive
CN(CCCN(C)c1cc(NC(=O)c2ccc(F)cc2)ccn1)Cc1cccc(O)c1 | 0% | 2% | 1 | 90% (active) | inactive | inactive | inactive | inactive
Cc1cc(OCCN2CCCCC2)ccc1NC(=O)c1cccc2c(=O)n(Cc3ccc(Cl)cc3)cnc12 | 56% (active) | 100% (active) | 0 | 88% (active) | inactive | inactive | inactive | inactive
